Reference: paper PMC7862700, “An all-to-all approach to the identification of sequence-specific readers for epigenetic DNA modifications on cytosine”

What was measured:
Assay in all cases: DAPPL (digital affinity profiling via proximity ligation, sequencing); 10 mM Tris-HCl pH 7.5, 50 mM NaCl, 1 mM DTT, 4% glycerol, room temperature, 30 min; GST-TFs on glutathione beads, 16-mer random dsDNA library, 0.1% formaldehyde crosslink after washing; high values mean tight binding
[1] = molecular target: T1, FLI1 (Homo sapiens, UniProt Q01543 1-452); conditions: protein: recombinant; tags: N-terminal GST; dsDNA, one strand shown
T1 sequence: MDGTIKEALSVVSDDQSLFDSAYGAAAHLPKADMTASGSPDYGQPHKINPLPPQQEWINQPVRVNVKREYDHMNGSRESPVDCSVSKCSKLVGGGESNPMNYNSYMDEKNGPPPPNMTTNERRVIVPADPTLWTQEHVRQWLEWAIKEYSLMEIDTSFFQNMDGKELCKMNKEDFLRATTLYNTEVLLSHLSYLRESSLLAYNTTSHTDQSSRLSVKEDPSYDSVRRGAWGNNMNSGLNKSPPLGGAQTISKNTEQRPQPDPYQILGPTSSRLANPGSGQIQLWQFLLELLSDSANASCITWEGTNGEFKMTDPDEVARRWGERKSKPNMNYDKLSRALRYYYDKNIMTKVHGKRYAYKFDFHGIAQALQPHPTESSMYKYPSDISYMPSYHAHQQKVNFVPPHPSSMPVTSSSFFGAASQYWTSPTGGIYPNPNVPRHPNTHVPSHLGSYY
Summary of the method: (§1)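 Pools of DNA-barcoded human transcription factors, expressed in yeast as GST fusions on glutathione beads and combined with a tag-only sample, were incubated with 200 nmole of a 16-mer random double-stranded DNA library. Incubation took 30 min at room temperature in Tris/NaCl/DTT/glycerol buffer and was followed by washing, 0.1% formaldehyde crosslinking, proximity ligation (BsaI/T4 ligase, 1 h, 37 °C), PCR amplification and sequencing on an Illumina NextSeq500. Binding signal is the ratio of a hexamer's read frequency for a factor to its frequency for the tag-only sample.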

[2] = molecular target: T2, ELK1 (Homo sapiens, UniProt P19419 1-428); conditions: protein: recombinant; tags: N-terminal GST; dsDNA, one strand shown
T2 sequence: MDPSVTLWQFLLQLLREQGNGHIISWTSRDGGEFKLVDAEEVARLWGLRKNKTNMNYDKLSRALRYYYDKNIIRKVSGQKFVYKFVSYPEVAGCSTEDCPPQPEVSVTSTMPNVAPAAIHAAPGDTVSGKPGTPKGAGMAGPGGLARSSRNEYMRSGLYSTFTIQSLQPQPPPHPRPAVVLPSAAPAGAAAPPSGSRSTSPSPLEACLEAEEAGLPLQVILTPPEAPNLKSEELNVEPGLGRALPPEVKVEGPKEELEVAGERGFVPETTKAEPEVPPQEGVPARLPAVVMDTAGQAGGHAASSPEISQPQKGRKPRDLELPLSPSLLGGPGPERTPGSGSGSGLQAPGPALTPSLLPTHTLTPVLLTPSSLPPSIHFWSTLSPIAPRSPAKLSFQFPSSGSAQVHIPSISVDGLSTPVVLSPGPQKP
Summary of the method: as §1

[3] = molecular target: T3, GABPA (Homo sapiens, UniProt Q06546 1-454); conditions: protein: recombinant; tags: N-terminal GST; dsDNA, one strand shown
T3 sequence: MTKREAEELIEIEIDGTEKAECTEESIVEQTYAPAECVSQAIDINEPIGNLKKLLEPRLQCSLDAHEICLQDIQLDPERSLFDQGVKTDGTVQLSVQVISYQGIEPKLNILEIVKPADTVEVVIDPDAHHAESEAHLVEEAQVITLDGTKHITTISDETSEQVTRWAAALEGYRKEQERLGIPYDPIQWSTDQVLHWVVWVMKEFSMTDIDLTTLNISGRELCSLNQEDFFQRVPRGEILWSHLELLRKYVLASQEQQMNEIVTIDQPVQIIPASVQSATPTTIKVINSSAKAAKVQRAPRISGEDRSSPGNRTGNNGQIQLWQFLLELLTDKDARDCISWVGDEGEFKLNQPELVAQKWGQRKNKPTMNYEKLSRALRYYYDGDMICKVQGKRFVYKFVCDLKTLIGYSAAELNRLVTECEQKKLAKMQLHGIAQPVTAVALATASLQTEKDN
Summary of the method: as §1

[4] = molecular target: T4, ERG (Homo sapiens, UniProt P11308 1-479); conditions: protein: recombinant; tags: N-terminal GST; dsDNA, one strand shown
T4 sequence: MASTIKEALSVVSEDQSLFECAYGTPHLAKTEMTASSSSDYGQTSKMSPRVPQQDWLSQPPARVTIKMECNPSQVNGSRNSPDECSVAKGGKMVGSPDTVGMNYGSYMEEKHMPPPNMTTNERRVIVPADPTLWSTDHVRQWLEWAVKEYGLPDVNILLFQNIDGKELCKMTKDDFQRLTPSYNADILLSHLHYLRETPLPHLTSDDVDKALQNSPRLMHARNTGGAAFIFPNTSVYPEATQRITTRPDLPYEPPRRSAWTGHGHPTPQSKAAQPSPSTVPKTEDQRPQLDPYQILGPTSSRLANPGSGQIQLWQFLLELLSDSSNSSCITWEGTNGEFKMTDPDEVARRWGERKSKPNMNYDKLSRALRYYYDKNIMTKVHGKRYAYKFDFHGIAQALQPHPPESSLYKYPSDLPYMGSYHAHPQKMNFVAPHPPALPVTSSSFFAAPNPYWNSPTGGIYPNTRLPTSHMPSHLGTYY
Summary of the method: as §1

[5] = molecular target: ELF1 (Homo sapiens, UniProt P32519 1-619); conditions: protein: recombinant; tags: N-terminal GST; dsDNA, one strand shown
ELF1, sequence (P32519 whole entry): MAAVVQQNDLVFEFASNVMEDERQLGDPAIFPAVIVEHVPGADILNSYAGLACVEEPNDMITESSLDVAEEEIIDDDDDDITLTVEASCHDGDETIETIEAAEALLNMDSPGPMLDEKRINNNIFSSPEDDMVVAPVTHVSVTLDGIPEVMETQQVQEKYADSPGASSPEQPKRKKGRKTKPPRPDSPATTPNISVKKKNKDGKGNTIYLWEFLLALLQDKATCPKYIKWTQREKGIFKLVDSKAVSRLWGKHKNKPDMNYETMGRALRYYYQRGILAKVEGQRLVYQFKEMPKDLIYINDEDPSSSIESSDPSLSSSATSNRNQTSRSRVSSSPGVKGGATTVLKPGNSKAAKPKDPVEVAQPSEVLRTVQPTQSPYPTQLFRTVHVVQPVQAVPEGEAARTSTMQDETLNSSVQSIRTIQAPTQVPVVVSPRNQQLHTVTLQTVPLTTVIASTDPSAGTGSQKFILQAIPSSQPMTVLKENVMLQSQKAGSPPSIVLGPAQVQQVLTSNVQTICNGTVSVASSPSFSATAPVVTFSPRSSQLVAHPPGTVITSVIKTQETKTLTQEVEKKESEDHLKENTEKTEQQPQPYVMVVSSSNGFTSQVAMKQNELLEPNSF
Summary of the method: as §1

[6] = molecular target: T5, EHF (Homo sapiens, UniProt Q9NZC4 1-300); conditions: protein: recombinant; tags: N-terminal GST; dsDNA, one strand shown
T5 sequence: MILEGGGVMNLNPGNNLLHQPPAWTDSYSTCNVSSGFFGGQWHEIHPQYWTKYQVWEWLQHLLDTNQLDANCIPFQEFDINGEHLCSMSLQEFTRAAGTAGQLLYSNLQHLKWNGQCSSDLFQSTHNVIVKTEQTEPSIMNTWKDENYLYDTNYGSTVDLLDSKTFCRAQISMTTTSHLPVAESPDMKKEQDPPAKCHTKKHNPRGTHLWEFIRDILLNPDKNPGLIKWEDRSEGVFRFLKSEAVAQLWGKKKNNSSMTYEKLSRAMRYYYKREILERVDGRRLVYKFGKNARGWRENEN
Summary of the method: as §1

[7] = molecular target: SPI1 (Homo sapiens, UniProt P17947 1-270); conditions: protein: recombinant; tags: N-terminal GST; dsDNA, one strand shown
Summary of the method: as §1

[8] = molecular target: SPIB (Homo sapiens, UniProt Q01892 1-262); conditions: protein: recombinant; tags: N-terminal GST; dsDNA, one strand shown
SPIB, sequence (Q01892 whole entry): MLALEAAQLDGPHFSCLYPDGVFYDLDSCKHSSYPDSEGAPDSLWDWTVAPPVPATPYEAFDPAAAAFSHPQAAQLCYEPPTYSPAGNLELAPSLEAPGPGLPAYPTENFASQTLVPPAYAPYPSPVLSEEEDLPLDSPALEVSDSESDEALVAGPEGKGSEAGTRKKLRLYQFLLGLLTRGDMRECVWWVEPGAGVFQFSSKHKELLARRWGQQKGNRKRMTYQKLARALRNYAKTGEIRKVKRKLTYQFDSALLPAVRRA
Summary of the method: as §1

[9] = molecular target: T6, ELK3 (Homo sapiens, UniProt P41970 1-407); conditions: protein: recombinant; tags: N-terminal GST; dsDNA, one strand shown
T6 sequence: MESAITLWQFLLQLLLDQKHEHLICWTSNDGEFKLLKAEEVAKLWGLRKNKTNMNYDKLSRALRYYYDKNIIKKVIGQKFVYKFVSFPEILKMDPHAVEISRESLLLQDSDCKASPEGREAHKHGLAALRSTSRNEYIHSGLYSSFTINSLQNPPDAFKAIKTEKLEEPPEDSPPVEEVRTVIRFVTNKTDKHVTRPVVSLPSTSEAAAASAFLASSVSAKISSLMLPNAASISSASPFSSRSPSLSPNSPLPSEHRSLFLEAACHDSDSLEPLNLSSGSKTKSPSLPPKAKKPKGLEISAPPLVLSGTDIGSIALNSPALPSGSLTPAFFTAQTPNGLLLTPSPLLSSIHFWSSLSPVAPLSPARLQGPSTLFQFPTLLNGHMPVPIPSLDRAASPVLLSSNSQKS
Summary of the method: as §1

[10] = molecular target: T7, FEV (Homo sapiens, UniProt Q99581 1-238); conditions: protein: recombinant; tags: N-terminal GST; dsDNA, one strand shown
T7 sequence: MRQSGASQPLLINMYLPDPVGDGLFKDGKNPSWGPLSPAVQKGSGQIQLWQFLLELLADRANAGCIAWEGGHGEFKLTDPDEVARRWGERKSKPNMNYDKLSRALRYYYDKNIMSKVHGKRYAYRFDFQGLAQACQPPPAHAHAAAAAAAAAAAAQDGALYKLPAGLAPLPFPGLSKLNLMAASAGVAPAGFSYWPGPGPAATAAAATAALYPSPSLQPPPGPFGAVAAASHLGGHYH
Summary of the method: as §1

[11] = molecular target: ETV5 (Homo sapiens, UniProt P41161 1-510); conditions: protein: recombinant; tags: N-terminal GST; dsDNA, one strand shown
ETV5, sequence (P41161 whole entry): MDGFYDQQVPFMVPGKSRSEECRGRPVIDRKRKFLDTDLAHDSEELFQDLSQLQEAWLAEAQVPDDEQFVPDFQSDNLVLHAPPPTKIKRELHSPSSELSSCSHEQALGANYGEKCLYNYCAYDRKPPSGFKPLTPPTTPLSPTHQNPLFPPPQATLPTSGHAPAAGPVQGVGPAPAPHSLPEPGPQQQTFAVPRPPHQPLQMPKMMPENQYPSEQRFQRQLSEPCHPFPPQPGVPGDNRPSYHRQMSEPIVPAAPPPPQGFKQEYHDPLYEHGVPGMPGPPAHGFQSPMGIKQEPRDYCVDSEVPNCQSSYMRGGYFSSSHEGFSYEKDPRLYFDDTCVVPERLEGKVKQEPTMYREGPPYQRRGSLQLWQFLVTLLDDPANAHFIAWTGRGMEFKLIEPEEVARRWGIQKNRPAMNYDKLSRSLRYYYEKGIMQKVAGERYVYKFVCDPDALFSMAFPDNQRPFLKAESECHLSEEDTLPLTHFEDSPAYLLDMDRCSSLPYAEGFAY
Summary of the method: as §1

[12] = molecular target: HSF1 (Homo sapiens, UniProt Q00613 1-529); conditions: protein: recombinant; tags: N-terminal GST; chain copies: 3; dsDNA, one strand shown
HSF1, sequence (Q00613 whole entry): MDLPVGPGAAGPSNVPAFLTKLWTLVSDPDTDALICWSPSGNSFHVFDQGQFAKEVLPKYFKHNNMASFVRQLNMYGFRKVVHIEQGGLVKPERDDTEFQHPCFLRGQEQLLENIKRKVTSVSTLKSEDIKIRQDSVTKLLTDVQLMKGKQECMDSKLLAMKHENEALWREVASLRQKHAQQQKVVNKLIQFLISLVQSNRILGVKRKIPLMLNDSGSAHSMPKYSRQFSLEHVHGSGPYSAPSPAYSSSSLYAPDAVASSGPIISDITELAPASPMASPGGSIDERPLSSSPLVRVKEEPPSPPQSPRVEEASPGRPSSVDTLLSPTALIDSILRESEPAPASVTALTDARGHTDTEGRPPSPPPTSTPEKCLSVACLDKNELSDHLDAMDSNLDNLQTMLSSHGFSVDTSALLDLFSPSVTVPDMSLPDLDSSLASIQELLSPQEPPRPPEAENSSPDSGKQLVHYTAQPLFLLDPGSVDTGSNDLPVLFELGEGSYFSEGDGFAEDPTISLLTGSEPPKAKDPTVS
Summary of the method: as §1

[13] = molecular target: T8, SPIC (Homo sapiens, UniProt Q8N5J4 1-248); conditions: protein: recombinant; tags: N-terminal GST; dsDNA, one strand shown
T8 sequence: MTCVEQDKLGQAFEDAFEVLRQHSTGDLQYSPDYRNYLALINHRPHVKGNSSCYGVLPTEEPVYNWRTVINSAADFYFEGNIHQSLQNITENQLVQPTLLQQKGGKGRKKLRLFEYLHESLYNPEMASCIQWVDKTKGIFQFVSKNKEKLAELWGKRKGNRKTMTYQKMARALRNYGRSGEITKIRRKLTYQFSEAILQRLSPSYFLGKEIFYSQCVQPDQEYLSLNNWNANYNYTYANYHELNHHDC
Summary of the method: as §1

[14] = molecular target: ELF4 (Homo sapiens, UniProt Q99607 1-663); conditions: protein: recombinant; tags: N-terminal GST; dsDNA, one strand shown
ELF4, sequence (Q99607 whole entry): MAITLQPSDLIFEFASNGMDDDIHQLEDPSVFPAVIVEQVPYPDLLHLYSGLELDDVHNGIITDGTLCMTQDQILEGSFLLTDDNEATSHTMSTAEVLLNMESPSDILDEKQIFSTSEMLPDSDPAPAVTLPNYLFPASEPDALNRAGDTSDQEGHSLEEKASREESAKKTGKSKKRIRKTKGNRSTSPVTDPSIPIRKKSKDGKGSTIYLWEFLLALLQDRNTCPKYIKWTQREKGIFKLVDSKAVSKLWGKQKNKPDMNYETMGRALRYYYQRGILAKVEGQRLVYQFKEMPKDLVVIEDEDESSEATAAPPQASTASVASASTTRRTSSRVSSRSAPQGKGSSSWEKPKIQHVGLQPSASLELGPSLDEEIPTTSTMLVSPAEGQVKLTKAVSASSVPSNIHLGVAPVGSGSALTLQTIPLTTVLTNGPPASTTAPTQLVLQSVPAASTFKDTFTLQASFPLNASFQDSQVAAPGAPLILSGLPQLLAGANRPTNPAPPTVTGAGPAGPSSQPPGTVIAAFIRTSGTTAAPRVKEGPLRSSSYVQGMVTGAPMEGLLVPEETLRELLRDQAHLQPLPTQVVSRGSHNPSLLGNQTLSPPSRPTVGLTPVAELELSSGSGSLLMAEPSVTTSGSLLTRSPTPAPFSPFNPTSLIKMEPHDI
Summary of the method: as §1

[15] = molecular target: T9, ELK4 (Homo sapiens, UniProt P28324-2 1-405); conditions: protein: recombinant; tags: N-terminal GST; dsDNA, one strand shown
T9 sequence: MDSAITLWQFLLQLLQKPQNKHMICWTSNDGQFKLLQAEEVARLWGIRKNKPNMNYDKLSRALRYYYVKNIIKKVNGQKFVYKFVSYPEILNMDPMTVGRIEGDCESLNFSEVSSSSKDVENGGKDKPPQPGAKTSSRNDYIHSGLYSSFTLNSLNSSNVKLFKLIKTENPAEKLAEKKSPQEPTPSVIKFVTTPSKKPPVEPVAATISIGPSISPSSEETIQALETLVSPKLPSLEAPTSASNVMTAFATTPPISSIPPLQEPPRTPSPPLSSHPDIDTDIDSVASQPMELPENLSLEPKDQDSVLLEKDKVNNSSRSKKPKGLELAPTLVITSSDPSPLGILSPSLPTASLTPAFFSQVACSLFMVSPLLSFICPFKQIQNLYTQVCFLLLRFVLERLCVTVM
Summary of the method: as §1

[16] = molecular target: T10, ETV2 (Homo sapiens, UniProt O00321 1-342); conditions: protein: recombinant; tags: N-terminal GST; dsDNA, one strand shown
T10 sequence: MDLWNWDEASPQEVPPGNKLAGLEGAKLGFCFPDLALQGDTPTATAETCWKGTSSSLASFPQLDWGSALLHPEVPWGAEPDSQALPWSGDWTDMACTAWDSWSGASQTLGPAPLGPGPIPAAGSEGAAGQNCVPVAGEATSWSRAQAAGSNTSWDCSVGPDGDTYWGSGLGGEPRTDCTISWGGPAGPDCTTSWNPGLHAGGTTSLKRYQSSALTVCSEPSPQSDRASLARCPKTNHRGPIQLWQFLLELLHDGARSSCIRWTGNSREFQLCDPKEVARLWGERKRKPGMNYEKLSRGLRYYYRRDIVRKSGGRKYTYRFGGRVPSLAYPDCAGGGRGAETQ
Summary of the method: as §1

[17] = molecular target: T11, ELF3 (Homo sapiens, UniProt P78545 1-371); conditions: protein: recombinant; tags: N-terminal GST; dsDNA, one strand shown
T11 sequence: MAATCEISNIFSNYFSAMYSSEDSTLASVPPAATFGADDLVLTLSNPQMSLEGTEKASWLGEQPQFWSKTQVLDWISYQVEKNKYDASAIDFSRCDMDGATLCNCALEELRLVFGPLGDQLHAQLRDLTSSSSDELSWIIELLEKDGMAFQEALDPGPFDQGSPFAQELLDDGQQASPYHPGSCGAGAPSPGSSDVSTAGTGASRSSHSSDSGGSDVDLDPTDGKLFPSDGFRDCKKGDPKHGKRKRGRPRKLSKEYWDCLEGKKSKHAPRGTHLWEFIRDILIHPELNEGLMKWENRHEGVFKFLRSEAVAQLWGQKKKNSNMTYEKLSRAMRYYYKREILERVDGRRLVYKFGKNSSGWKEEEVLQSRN
Summary of the method: as §1

[18] = molecular target: CRX (Homo sapiens, UniProt O43186 1-299); conditions: protein: recombinant; tags: N-terminal GST; dsDNA, one strand shown
CRX, sequence (O43186 whole entry): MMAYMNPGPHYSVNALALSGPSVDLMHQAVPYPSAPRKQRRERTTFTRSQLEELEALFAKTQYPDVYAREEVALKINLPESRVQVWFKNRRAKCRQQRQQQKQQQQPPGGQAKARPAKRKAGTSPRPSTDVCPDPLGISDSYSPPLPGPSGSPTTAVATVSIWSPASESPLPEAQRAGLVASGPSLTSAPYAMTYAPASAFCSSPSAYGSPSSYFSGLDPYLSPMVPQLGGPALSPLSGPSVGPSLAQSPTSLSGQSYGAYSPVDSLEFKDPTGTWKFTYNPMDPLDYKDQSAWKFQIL
Summary of the method: as §1

[19] = molecular target: ETV1 (Homo sapiens, UniProt P50549 1-477); conditions: protein: recombinant; tags: N-terminal GST; dsDNA, one strand shown
ETV1, sequence (P50549 whole entry): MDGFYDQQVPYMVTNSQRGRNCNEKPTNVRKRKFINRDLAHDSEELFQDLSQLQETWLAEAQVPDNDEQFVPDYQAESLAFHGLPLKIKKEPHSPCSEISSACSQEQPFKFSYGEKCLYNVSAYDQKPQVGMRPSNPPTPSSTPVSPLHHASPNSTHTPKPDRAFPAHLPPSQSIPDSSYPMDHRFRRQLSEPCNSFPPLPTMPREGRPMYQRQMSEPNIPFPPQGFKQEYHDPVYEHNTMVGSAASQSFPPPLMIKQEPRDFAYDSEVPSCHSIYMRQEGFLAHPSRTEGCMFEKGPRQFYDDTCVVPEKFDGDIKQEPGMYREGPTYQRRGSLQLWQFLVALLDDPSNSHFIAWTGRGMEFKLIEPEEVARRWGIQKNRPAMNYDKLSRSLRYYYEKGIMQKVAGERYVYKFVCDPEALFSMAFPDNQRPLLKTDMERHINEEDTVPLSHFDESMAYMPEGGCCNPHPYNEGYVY
Summary of the method: as §1

## AATTAT
[1]
  binding signal: 1.24 fold enrichment (6-mer frequency, TF over GST control)
[2]
  binding signal: 1.25 fold enrichment (6-mer frequency, TF over GST control)
[3]
  binding signal: 1.2 fold enrichment (6-mer frequency, TF over GST control)
[4]
  binding signal: 1.26 fold enrichment (6-mer frequency, TF over GST control)
[5]
  binding signal: 1.22 fold enrichment (6-mer frequency, TF over GST control)
[6]
  binding signal: 1.23 fold enrichment (6-mer frequency, TF over GST control)
[7]
  binding signal: 1.18 fold enrichment (6-mer frequency, TF over GST control)
[8]
  binding signal: 1.23 fold enrichment (6-mer frequency, TF over GST control)
[9]
  binding signal: 1.25 fold enrichment (6-mer frequency, TF over GST control)
[10]
  binding signal: 1.25 fold enrichment (6-mer frequency, TF over GST control)
[11]
  binding signal: 1.29 fold enrichment (6-mer frequency, TF over GST control)
[12]
  binding signal: 1.55 fold enrichment (6-mer frequency, TF over GST control)
[13]
  binding signal: 1.33 fold enrichment (6-mer frequency, TF over GST control)
[14]
  binding signal: 1.16 fold enrichment (6-mer frequency, TF over GST control)
[15]
  binding signal: 1.12 fold enrichment (6-mer frequency, TF over GST control)
[16]
  binding signal: 1.28 fold enrichment (6-mer frequency, TF over GST control)
[17]
  binding signal: 1.27 fold enrichment (6-mer frequency, TF over GST control)
[18]
  binding signal: 2.05 fold enrichment (6-mer frequency, TF over GST control)
[19]
  binding signal: 1.26 fold enrichment (6-mer frequency, TF over GST control)
